# Test results reported in PubChem BioAssay (NCI).
# The panel holds about 83,000 compounds, 20% with a hit somewhere; the sample as a whole holds those more often.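 Note: values are percent growth. 100 is the growth of untreated cells, values between 100 and 0 indicate rising inhibition; between -100 and 0 indicates cell death.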 Unmarked numbers belong to inactive results. Active and inactive are the calls of the source. Rule for the calls: active = growth percent below 10; inactive = the rest.
# What was measured:
# Assay in all cases: NCI-60 one-dose screen, 48 h (100 = growth as untreated, 0 = no growth, -100 = all killed)
# Details in all cases: 10 µM unless noted
# NCI-H23 lung = tested on: NCI-H23 lung
# NCI-H226 lung = tested on: NCI-H226 lung
# NCI-H322M lung = tested on: NCI-H322M lung
# NCI-H460 lung = tested on: NCI-H460 lung
# HOP-92 NSCLC = tested on: HOP-92 NSCLC
# NCI-H522 lung = tested on: NCI-H522 lung
# A549/ATCC NSCLC = tested on: A549/ATCC NSCLC
# 786-0 renal = tested on: 786-0 renal
# COLO 205 colon = tested on: COLO 205 colon
SMILES,growth (NCI-H23 lung),growth (NCI-H226 lung),growth (NCI-H322M lung),growth (NCI-H460 lung),growth (HOP-92 NSCLC),growth (NCI-H522 lung),growth (A549/ATCC NSCLC),growth (786-0 renal),growth (COLO 205 colon)
Cc1cc(Nc2nc(SCc3ccc(C(=O)Nc4ccc(F)cc4N)cc3)nn3cccc23)n[nH]1,42.8%,51.6%,52.8%,9.98% (active),53.6%,-14.8% (active),30.8%,44.1%,-39.9% (active)
Cc1ccc(SC2c3ccc(C)cc3Oc3nc(N)c(C#N)c(N)c32)cc1 (stereo not given),82.8%,92.8%,104%,101%,66.6%,-53.4% (active),101%,91.4%,62.8%
COc1ccc(C(=O)c2cc(OC)c(C)c(OC)c2)cc1OC(=O)CCl,27.4%,104%,44%,7.36% (active),75.8%,16.2%,28.5%,42%,80.8%
[2H]c1nc(Nc2ncc3cc(C(=O)N(C)C)n(C4CCCC4)c3n2)c([2H])c([2H])c1N1C([2H])([2H])C([2H])([2H])NC([2H])([2H])C1([2H])[2H],67.1%,74.6%,71.5%,59.1%,–,61.8%,45%,52.9%,–
Cc1cccc(C)c1NCc1nnc(-c2ccc(O)cc2)o1,91.1%,95.5%,98.9%,96.9%,88.3%,97.1%,104%,102%,97.3%
O=CN1N=C(c2ccc(F)cc2)CC1c1cccc(Nc2ccnc3cc(C(F)(F)F)ccc23)c1 (stereo not given),42.5%,60.3%,85.1%,46.7%,67.4%,45.6%,61%,76.1%,32.3%
Cc1cccc(C)c1Nc1nnc(-c2ccc(F)cc2)o1,92.4%,96.1%,93.4%,104%,95.5%,112%,104%,112%,100%
O=C1C(=O)c2c(nc3ccc(C(F)(F)F)cn23)-c2ccccc21,-30.8% (active),-96.6% (active),-94.8% (active),-64.8% (active),-77.9% (active),-72.4% (active),-51.4% (active),-80.8% (active),-78.9% (active)
Cc1nccc2c3ccc(OCc4cn(-c5ccc(Cl)cc5)nn4)cc3n(CC(C)C)c12,14.1%,42%,66.1%,17%,8.37% (active),1.04% (active),30.7%,2.68% (active),-22.6% (active)
C=C(C)[C@@H]1CC[C@]2(C(=O)OCCOCCOCC[P+](c3ccccc3)(c3ccccc3)c3ccccc3)CC[C@]3(C)[C@H](CC[C@@H]4[C@@]5(C)CC[C@H](OC(=O)C(Cl)Cl)C(C)(C)[C@@H]5CC[C@]43C)[C@@H]12,0.446% (active),-2.33% (active),21%,-13.3% (active),-67.5% (active),-24.4% (active),6.87% (active),-85.1% (active),–
C=C(C)[C@@H]1CC[C@]2(C(=O)N3CCN(C)CC3)CC[C@]3(C)[C@H](CC[C@@H]4[C@@]5(C)C/C(=C/c6ccco6)C(=O)C(C)(C)[C@@H]5CC[C@]43C)[C@@H]12,79.9%,86.4%,79.9%,64.9%,55.7%,74%,60.6%,71.2%,–
